Screens (PubChem BioAssay)
This is one part of a sample in which hits are shown more often than they occur.
Pf Dd2 inh: inhibitors of Plasmodium falciparum Dd2 growth | Potency, µM (titrated, usually from 28.9 µM), for the others: at the highest dose activity, negative = inhibition, most hits filed as inhibitors | 4.3% of 120,000 active | P. falciparum Dd2 growth, SYBR Green, 72 h; active means well fitted inhibition curve with a large enough effect;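 further: plate controls were DMSO vehicle for no effect and reference drug for full effect; nearly all actives have a fitted effect of over 65% in size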
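Infected erythrocytes (Dd2, 0.3% parasitemia, 2.5% hematocrit final) are added to compound in RPMI-1640/Albumax II medium, grown 72 h at 37C in low oxygen, then lysed with saponin/Triton-X containing SYBR Green and read by fluorescence.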
Starred values were filed as active, the others as inactive; i = inactive; [ ] = dose if it differs, or a comment. Potency means the concentration at half of the fitted maximal effect.

SMILES	Pf Dd2 inh
CN(Cc1ccccc1)C(=O)C1(c2ccc(NC(=O)C3CC3)cc2)CCCCC1	4.5µM*
CC(=O)N[C@H]1CC[C@]2(C)CC[C@@H](C(C)C(=O)NC(C)C)[C@H](O)[C@H]2[C@@H]1C (some centres undefined)	-6%[44.1 µM]
CN1CCCN(S(=O)(=O)c2cccc(Cl)c2)c2ccccc21	11µM*
CC(C)c1ccccc1Oc1c(C(F)(F)F)oc2c(CN3CCN(C)CC3)c(O)ccc2c1=O	0.32µM*
O=C(CCn1nnc2ccccc21)N1CCOCC(O)(CN2CCCC2)C1 (centres undefined)	0%
CCOc1ccccc1CN1CCCC(c2nc(-c3cccnc3)no2)CCNC(=O)CC1 (centres undefined)	4µM*
CN(C)S(=O)(=O)NCc1cccnc1N1CCN(c2ccccn2)CC1	-4%
O=C([C@@H]1C[C@H](Oc2ccccc2)CN1C(=O)NC1CCCCC1)N1CCOCC1	24%
CCCNC(=O)NCC1c2cc(OC)c(OC)cc2CCN1C(=O)NCC (centres undefined)	-18%
COc1ccc(CN2CCOC[C@H](Oc3ccc(C(F)(F)F)cn3)C2)cc1	-29%[44.1 µM]
CC(=O)N1CCCC2(COc3ccccc3S(=O)(=O)N2)C1 (centres undefined)	27%
COc1cc(OC)cc(N2C(=O)N(CC(=O)c3ccc(F)cc3)c3ccccc3S2(=O)=O)c1	8.9µM*
Cc1ccc(S(=O)(=O)c2cn(C)c3cc(N4CCN(c5ccccc5)CC4)c(F)cc3c2=O)cc1	-24%
COc1ccc(NC(=O)c2ccco2)cc1NC(=O)COc1ccccc1	1%
COc1ccccc1CNC(=O)c1ccc2c(c1)N(C)C1CCCCN1C2=O (centres undefined)	i
COc1cc(NC(=O)CN2C(=O)NC3(CCCCC3)C2=O)cc(OC)c1OC	-27%
Cc1nnc2n1CCC(N(C)C(=O)CCc1nc3ccccc3s1)CC2 (centres undefined)	-22%
Cc1cccc(N2CCN(C(=O)c3cn(CC(C)C)c(=O)c4c3c3ccccc3n4C)CC2)c1C	11µM*
Cc1ccc(NC(=O)CN2CCCc3nc(C4CC4)ncc3C2=O)cc1	-1%
CN1CCN(C(=O)c2cnn(-c3ccccc3)c2C2CCN(C(=O)OC(C)(C)C)CC2)CC1	-21%
COCCN[C@@H]1C[C@@H]2c3[nH]c4ccccc4c3C[C@@H](C(=O)OC)N2[C@H](c2cccc(OC)c2)C1	5µM*
CC(=O)Nc1ccc(CN2CCC3(CN[S+](=O)([O-])c4ccccc4N3)C2)cc1 (centres undefined)	-10%
COc1cccc(C(=O)c2sc(Nc3ccc(F)c(Cl)c3)nc2N)c1	i
C[C@H]1[C@@H]2[C@@H](O)C([C@H](C)C(=O)NCc3ccco3)CC[C@@]2(C)CC[C@@H]1NC(=O)c1ccccn1 (some centres undefined)	-16%
Fc1ccc(-c2noc([C@@H]3CCCN3Cc3ccccc3)n2)nc1	i
SMILES	Pf Dd2 inh
CC1(c2ccccc2)N(Cc2ccccc2F)C(=O)OC12CCN(C(=O)CN1CCOCC1)CC2 (centres undefined)	i
O=C(c1cccnc1)N1CCCC2(COc3ccccc3[S+](=O)([O-])N2)C1 (centres undefined)	11%
O=[S+]([O-])(c1cccc(C(F)(F)F)c1)N1CCc2nc(C3CC3)nc(-c3ccc(Cl)cc3)c2C1	-11%
CCOCCCNC(=O)c1cc2c(=O)n(C)c3ccccc3c2n1C	8%
CCSc1nc(-c2ccccc2)nc2c1Cc1c(CO)cnc(C)c1O2	11%
COCC(=O)N1CCc2nc(N3CCc4ccccc4C3)[nH]c(=O)c2CC1	i[5.79 µM]
Cc1cccc(Cn2c(CN3CCC(C(=O)NC(C)C)CC3)cc3ccccc32)c1	-18%
COc1ccc(-c2cc(N3CCN(C(=O)c4cccc(Br)c4)CC3)n[nH]2)cc1	-5%
Cn1c(C(=O)N2CCCC(C(=O)N3CCN(c4ccccc4)CC3)C2)cc2sccc21 (centres undefined)	-3%
CS(=O)(=O)c1ccc(OCC2(CNCc3ccc(F)c(F)c3)C[C@@H](O)[C@@H](O)C2)cc1 (some centres undefined)	-13%
CCOc1ccccc1C(=O)Nc1ccc2nc(N(CC)CC)cc(C)c2c1	-7%
CCC(O)c1nc2ccccc2n1Cc1cc(C)ccc1C (centres undefined)	11µM*
Cc1ccccc1CSc1ncc(Cl)c(C(=O)NCc2ccccc2)n1	5%
CCc1nc2c(c(-c3ccc(Cl)cc3)n1)CN(Cc1ccc(OC(F)(F)F)cc1)CC2	8.9µM*
Cc1nn(C)c2nc(N3CCC(C#N)(c4ccccc4)CC3)sc12	-26%
COCCNC(=O)[C@@H]1C[C@@H](O)CN1C1CCN(C(=O)c2cc(F)ccc2F)CC1	-2%
C[C@@H]1CN(c2ccc3nnc(-c4ccccn4)n3n2)C[C@H](C)O1	21%[44.1 µM]
COc1ccc(C(CC(=O)N2CCC(C(N)=O)CC2)c2ccccc2)cc1 (centres undefined)	-7%
CCCCN1C(=O)[C@@H]2C[C@@H](O)CN2C2(CN(Cc3cccnc3)C2)C1=O	35%[44.1 µM]
CCCCN1C(=O)[C@@H]2C[C@@H](O)CN2C2(CN(C3CCN(C(C)=O)CC3)C2)C1=O	11%[44.1 µM]
CCCc1nc(C)cc(N2CCC(NCCc3ccc(Cl)cc3)CC2)n1	10µM*
Nc1c(C(=O)Nc2ccccc2Cl)nnn1Cc1cccc(Cl)c1	7.1µM*
Cc1ccc2cc3cc(C(=O)N(C)c4ccccc4C)oc3nc2c1	11µM*
COc1ccc(S(=O)(=O)c2c(O)c(C)cc(NC(=O)c3ccccc3)c2C(C)C)cc1	i
COCCCNc1oc(-c2ccc(COc3ccccc3C)o2)nc1C#N	-27%
SMILES	Pf Dd2 inh
O=C(c1nnc(CN2CCN(c3ccccn3)CC2)n1-c1ccccc1)N1CCC[C@@H]1c1cccc(F)c1	i
COc1ccc(NC(=O)Nc2ccc(C)n(CC(=O)NCC(C)C)c2=O)cc1	2%
CCc1ccc(S(=O)(=O)N2CCC(n3cnnc3CCOC)CC2)cc1	-14%
COCCOC1CCN(C(=O)COc2ccccc2)CC1	3%
CN1CC2(CCCN(Cc3cc(F)ccc3-n3cccn3)C2)OC1=O (centres undefined)	-7%
CC(C)NC(=O)N1CC(C(=O)NCc2ccc3c(c2)OCO3)CC(c2ccccc2)C1 (centres undefined)	-11%
CC(C)NC(=O)c1nc(-c2ccc(Cl)cc2)c2ccccn12	2%
CCOC(=O)c1ccc(NC(=O)CC2Nc3cc(C)c(C)cc3NC2=O)cc1 (centres undefined)	4µM*
O=C(NCc1cccnc1)[C@@H]1C[C@@H](O)CN1C1CCN(C(=O)c2cc3ccccc3[nH]2)CC1	i
O=C1CCN(C(=O)c2cccnc2)CCCC(c2nc(-c3ccccc3)no2)CCN1 (centres undefined)	i
O=C(NC1CC1)[C@@H]1C[C@H](Oc2ccccc2)CN1C(=O)CC1CCCC1	3%
C#CCNC(=O)c1nc(-c2ccc([S+](C)(=O)[O-])cc2)c2cnccn12	i
CCOC1CCOC2(CCN(C(=O)c3ccoc3)CC2)C1 (centres undefined)	18%
Cc1cccc(CN2CCCn3nc(C)c(-c4ccccc4-c4ccccc4)c32)n1	-16%[44.1 µM]
O=[S+]1([O-])NCC2(CCN(Cc3ccc(F)cc3)C2)Nc2ccccc21 (centres undefined)	-27%
O=C(O)c1ccc(-c2ccc(C(F)(F)F)cc2)cc1	2%[44.1 µM]
Cc1ccc(-c2cc3c(=O)n(CCNC(=O)c4cccc(Cl)c4)ccn3n2)cc1C	-3%
Cc1cnc(CN2CC3(CCCN(c4ccc(C#N)cn4)C3)CCC2=O)cn1 (centres undefined)	-20%
